The full list was thinned out, with hits kept by preference.
PGK inhibitor – qHTS Assay to Find Inhibitors of Phosphoglycerate Kinase | Phosphoglycerate kinase, glycosomal (Trypanosoma brucei brucei), P07378 | PGK/GAPDH coupled, Kinase-Glo luminescence, 60 min | Potency, µM (series often up to 57.5 µM), actives largely listed as inhibitors | 380,000 tested, 0.043% active | AID 602233, 2012; note: nearly all actives have a fitted effect of over 60% in size
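Luminescent ATP detection (Kinase-Glo Plus) follows a 60-minute room-temperature incubation, with wells lacking PGK as controls. Buffer: 100 mM TEA (pH 7.6), 5 mM MgCl2, 0.01% Tween-20. Coupling enzyme GAPDH (100 nM final) supplies unstable 1,3-BPG in-well.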
PI5P4K alpha inh – qHTS for Inhibitors of phosphatidylinositol 5-phosphate 4-kinase (PI5P4K) | Phosphatidylinositol 5-phosphate 4-kinase type-2 alpha (Homo sapiens), P48426 | 330,000 tested, 1.2% active | max response, % | PI5P4Kalpha enzyme, ADP-Glo luminescence, 60 min; active compounds read low; active = max response of -50% or lower; inconclusive = between -30% and -50%; inactive = -30% or higher; note: value at the top dose of about 77 µM
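Reactions run in 0.038 M HEPES pH 7.4, 0.28 mM EGTA, 0.1% CHAPS and 5% DMSO, with PI5P4Kalpha, substrate, compound and 5 microM ATP final, one hour at room temperature. Readout is ADP-Glo luminescence.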
PI4K2A inh – qHTS for small molecular inhibitors of PI4K2A. purified PI4K2A, ADP-Glo luminescence, 1 h; active compounds read low. activity change, negative = inhibition, % at 76.9 µM. 420,000 tested, 0.13% active. AID 1346378, 2018; in the data active = activity change below about -50%; inconclusive = mostly about -30% to -49%
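Compounds are screened against recombinant PI4K2A using PI as substrate and ATP, the latter dispensed at 300 microM. Reactions run one hour at ambient temperature before ADP-Glo detection; full inhibition defined by wells lacking enzyme.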
Pin1 inh – qHTS Assay to Find Inhibitors of Pin1 | Pin1 FP peptide displacement, HiFluor488, 10 min | Potency, µM (titrated, usually from 115 µM), actives largely listed as inhibitors | 390,000 tested, 0.009% active; active = well fitted inhibition curve with a large enough effect in the polarisation, with a control signal flat, not every such curve was filed as active; inconclusive = small, poorly fitted or top-dose-only effect, or effect the other way, or a change in a side signal; inactive = no such curve, though single readings can be large or run the other way; the % refers to the polarisation
Tb PFK block – qHTS Assay to Find Inhibitors of T. brucei phosphofructokinase. T. brucei PFK, ADP-Glo luminescence. 330,000 tested, 0.17% active. ATP-dependent 6-phosphofructokinase (Trypanosoma brucei brucei), O15648. Potency, µM (series often up to 57.5 µM), actives largely listed as inhibitors; note: nearly all actives have a fitted effect of over 60% in size
Target sequence (O15648 whole entry, looked up): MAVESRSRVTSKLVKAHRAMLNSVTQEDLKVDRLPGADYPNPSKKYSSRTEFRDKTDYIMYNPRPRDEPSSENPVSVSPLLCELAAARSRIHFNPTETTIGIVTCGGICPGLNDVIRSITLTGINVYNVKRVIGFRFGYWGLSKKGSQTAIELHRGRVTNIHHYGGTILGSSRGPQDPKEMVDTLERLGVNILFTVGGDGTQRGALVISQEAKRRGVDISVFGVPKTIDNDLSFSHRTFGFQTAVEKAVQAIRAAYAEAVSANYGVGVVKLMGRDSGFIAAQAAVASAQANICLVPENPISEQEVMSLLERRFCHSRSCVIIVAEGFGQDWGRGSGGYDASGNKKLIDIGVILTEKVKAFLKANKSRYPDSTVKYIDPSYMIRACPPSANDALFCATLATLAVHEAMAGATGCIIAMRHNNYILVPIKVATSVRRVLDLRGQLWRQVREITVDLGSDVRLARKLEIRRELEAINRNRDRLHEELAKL
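In TEA buffer at pH 8.0 with 5 mM MgCl2, enzyme (1.25 nM) converted F6P (0.5 mM) and ATP (0.1 mM) for 45 min at room temperature. ADP product was read by luciferase luminescence.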
Hits are given with their value; 0 = inactive; ? = inconclusive; - = no result shown. Unless noted, calls come from the whole dose curve; as a rule, active = well fitted curve in the direction sought with a large enough effect; inconclusive = small, poorly fitted or top-dose-only effect, or another doubt; inactive = no such curve, though single readings can be large; an effect the other way counts as inactive or inconclusive.

SMILES | PGK inhibitor | PI5P4K alpha inh | PI4K2A inh | Pin1 inh | Tb PFK block
CC(C)OC(=O)CSc1nc2cccnc2n1C1CCCCC1 | 0 | 0 | 0 | 0 | 0
CCN(CC(=O)Nc1cccc(C#N)c1)CC(=O)Nc1cccc(OC)c1 | 0 | 0 | 0 | 0 | 0
O=[N+]([O-])c1ccc(/C=N/NC(=S)Nc2ccccc2F)o1 | 0 | -60.8 | 0 | 0 | 0
CN(C)C1(CN=Cc2cc(Cl)cc([N+](=O)[O-])c2O)CCCCC1 | 0 | -62.3 | 0 | 0 | 0
C=CCNc1nc(NCc2ccc(NC(C)=O)cc2)c2sc(-c3ccccc3)cc2n1 | - | ? | 0 | - | -
O=C(c1cccc(S(=O)(=O)Nc2ccccc2Cl)c1)N1CCN(c2ccccc2O)CC1 | 0 | 0 | 0 | 0 | 0
O=C(c1ccc(-c2nc3ccccc3s2)s1)N1CCOCC1 | ? | ? | -66.5 | 0 | 0
O=C(CNC(=O)c1cccc(F)c1)N/N=C/c1ccc(O)c([N+](=O)[O-])c1 | 0 | -72 | 0 | 0 | 0
O=C(O)CN1C(=O)/C(=C\c2cn(-c3ccccc3)nc2-c2ccccc2)SC1=S | 0 | ? | 0 | 43µM | 0
CCN(CC)c1ccc(NC(=O)COc2ccccc2C#N)cc1S(=O)(=O)Nc1ccccc1OC | 0 | ? | 0 | 0 | 0
CCOc1ccc2nc(NC(=O)c3ccccc3)sc2c1 | ? | - | -57.9 | 0 | -
COc1cc(/C=C/C(=O)OCC(=O)Nc2ccc3c(c2)OCCO3)ccc1O | 0 | 0 | 0 | 0 | 0
CCCCCCCCNS(=O)(=O)CC1NCc2cc(OC)ccc21 (stereo unspecified) | - | - | 0 | - | -
O=C(O)CSc1ncnc2sc(-c3ccccc3)cc12 | 0 | -78.1 | 0 | 0 | 0
O=C(O)c1cccc(N2C(=O)c3cccc4cccc(c34)C2=O)c1 | 0 | 0 | 0 | 0 | 0
O=C(/C=C/c1ccc(O)c(O)c1)O[C@H](Cc1ccc(O)c(O)c1)C(=O)O | - | - | - | - | 16.9µM
COc1ccc(CCNC(=O)CSc2ccsc2[N+](=O)[O-])c(OC)c1 | 0 | -57 | 0 | ? | 0
O=C(O)c1cccc(N2C(=O)c3cc([N+](=O)[O-])cc4cc([N+](=O)[O-])cc(c34)C2=O)c1 | 25.1µM | -73.1 | -67.2 | - | 0
O=C(N/N=C/c1ccoc1)c1ccc(Br)cc1 | 0 | 0 | 0 | 0 | 0
O=C(N/N=C\c1c[nH]c2ccccc12)c1ccc(O)cc1 | 0 | -73 | 0 | 0 | 0
NC(=O)N/N=C/c1ccc(N2CCOCC2)s1 | 0 | 0 | 0 | ? | 0
COc1cc(C(=O)N/N=C/c2ccc(OC(=O)c3ccccc3)c(OC)c2)ccc1O | 0 | 0 | 0 | 0 | 0
Cc1cccc(NC(=O)CSc2cn[nH]n2)c1 | 0 | 0 | 0 | 0 | 0
Cc1ccc(-c2cc3c(nn2)-c2ccccc2C3=O)cc1 | ? | ? | -63.2 | 0 | 0
CCCCCCCC(=O)OCC(COC(=O)CCCCCCC)OC(=O)CCCCCCC | 0 | 0 | 0 | 0 | 0
O=C1C=CC(=O)N1CCCCCCCCCCN1C(=O)C=CC1=O | 0 | -50.6 | 0 | 0 | -
Cc1ccc2c(c1)cc1c(=O)n(CC(=O)NC(C)CCc3ccccc3)nc(C)n12 (stereo unspecified) | 0 | - | 0 | 0 | -
O=C(O)c1cc(O)c(O)c(O)c1 | - | - | 0 | - | -

Screening results from PubChem.
